Test results reported in PubChem BioAssay AID2129 (The Scripps Research Institute Molecular Screening Center, 2009).
Out of some 320,000 compounds screened, about 2,200 (0.69%) were called active. The sample holds actives, similar compounds and a random draw of the others, so the mix is not that of the screen.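 How the source made its calls: active means inhibition above the mean of all tested compounds plus 3 SD, cutoff set per campaign (cut at about 30% in these data); inactive means the rest.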

target: Bcl-2-like protein 1 (Homo sapiens) (UniProt Q07817); experiment: Bcl-xL/Bim BH3 interaction blockers – biochemical, fluorescence polarization, HTS, primary screen (AID 2129); settings: GST-Bcl-xL / FITC-Bim BH3 peptide fluorescence polarization; at 10.9 µM; stronger effect = higher value;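 further: 0% = DMSO wells and 100% = unlabeled Bim-BH3 peptide competitor; inhibitors lower millipolarization by displacing the labeled peptide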
Sequence (Q07817 whole entry, looked up): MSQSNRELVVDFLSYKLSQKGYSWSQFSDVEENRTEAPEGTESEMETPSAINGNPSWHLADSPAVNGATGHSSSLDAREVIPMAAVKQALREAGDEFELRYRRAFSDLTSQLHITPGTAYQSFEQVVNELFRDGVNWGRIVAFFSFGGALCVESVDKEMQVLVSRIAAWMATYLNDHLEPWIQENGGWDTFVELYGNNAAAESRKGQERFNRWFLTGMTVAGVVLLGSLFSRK

inhibition, active:
CN(CCOc1ccccc1)C(=O)c1cc(-c2ccco2)nc2ccccc12 30.5%
CCOC(=O)c1c(C)oc2cc(Sc3ccccc3)c(O)c(O)c12 39%
O=C(CCn1c(SCC(=O)c2ccccc2)nc2ccccc2c1=O)NCc1ccc(F)cc1 49.4%
COC/C=C/C1=CC2=CC(=O)C(C)(OC(=O)CCC(=O)OC)C(=O)C2=CO1 (stereo not given) 46.1%

inhibition, inactive:
N#C/C(=C(/O)COC(=O)COc1ccc(Cl)cc1)c1nc2ccccc2[nH]1 -9.4%
COc1ccccc1Cn1c(CO)nc2ccccc21 0.35%
NC(=O)COC(=O)c1ccc2c(c1)C(=O)N(Cc1ccco1)C2=O 4.63%
CSc1ccc(CN2C(=O)NC3(CCCCCC3)C2=O)cc1 0.37%
O=C(Oc1cccc(O)c1)C1CCCCC1 1.38%
CCCCCCn1c(CN2CCCC(C)C2)nc2c1c(=O)n(C)c(=O)n2C (stereo not given) -0.05%
Cc1ccc(C(=O)N/N=C/c2cccc3ccccc23)cn1 0.59%
CC1(OC(=O)C2CCCC2)C(=O)C=C2C=C(c3ccc(C#N)cc3)OC=C2C1=O (stereo not given) 10.6%
Cc1cc2c(C)nc(N/N=C/c3ccccc3)nc2o1 2.89%
CNC(C)C#Cc1ccc2sc3cc(OC)c(OC)cc3c(=O)c2c1 (stereo not given) 0.94%
CC1CCCN(C(=O)c2cc(-c3ccco3)nc3ccccc23)C1 (stereo not given) 2.8%
CCOC(=O)c1c(C)n(C)c2ccc(OC)c(NC(=O)CN3CCC4(CC3)OCCO4)c12 -7.5%
C/C(=N\NC(=O)c1ccoc1C)c1ccccc1O 4.04%
COc1cc(SC)ccc1C(=O)Nc1cc(C)ccn1 -0.05%
Cc1ccc(CNC(=O)CC(NC(=O)c2ccccc2)c2ccccc2)cc1 (stereo not given) -7.73%
Cc1nn(-c2cc(Cl)ccc2N)c(=O)c2ccccc12 -0.7%
CCOC(=O)/C(=C\c1ccc([N+](=O)[O-])cc1)C(=O)c1cc(C(C)=O)c(Nc2ccccc2)s1 1.23%
COc1ccc(NS(=O)(=O)c2ccc(F)cc2F)cn1 3.96%
COc1cccc2cc(S(=O)(=O)c3ccc(C)cc3)/c(=N/NS(=O)(=O)c3ccc(C)cc3)oc12 5.22%
O=C(NC1CC2CCCC(C1)N2C(=O)N1CCCCC1)C1CCCCC1 (stereo not given) 0.87%
COC(=O)[C@H](Cc1ccccc1)NC(=O)Nc1ccc(OC)cc1 0.58%
